The source of these data is PubChem BioAssay AID1508600 (Functional Genomics Laboratory (NCATS/FGL), 2020).

Out of some 53,000 sequences screened, about 3,700 (7%) were called active.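 The calls were made as follows: active = gene knockdowns whose robust z-score for IL-1 alpha signal is at least 2 or at most -2, so actives lie on both sides; inactive = the rest.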 The entries come from a sample that favours actives as a whole.

A short description of this experiment: Components of the Cytosolic LPS Sensing Pathway: Gene Identification via Genome-wide siRNA Screen.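 Also: robust z of the log signal after scaling to non-targeting control siRNA wells of the plate.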 The note with it: RAW264.7 macrophages, IL-1a HTRF, actives lie on both sides, screened at 100 nM (by protocol), cells primed 5 h with Pam3CSK4 first. An outline of the steps:
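RAW264.7 mouse macrophages reverse-transfected with single siRNAs (100 nM final) for 48h, primed with Pam3CSK4 for 5 hours, then transfected with LipidA for 24 hour. Supernatant IL-1a read by HTRF; values normalized to negative-control median, log-transformed robust z-scores.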
(In TR-FRET formats the signal depends on donor and acceptor labels being close together.)
For the sequence GGUUAUGGUUUUGUUGACUTT against Rbms1, the z-score was -0.606 (inactive). The value for GGCAAAGGCUAUCGCUCACTT against Smpd2 was -1.46 (inactive). The value for GGAACAACUUUCAUCUCACTT against Anxa10 was 1.34 (inactive). For the sequence GCCCGGUCCUUUACUACAUTT against Sdk1, the z-score was 0.595 (inactive).

As for GGGAAAGCAUCGUAGACUCTT against Eid2, the z-score is 0.0738 (inactive).

Turning to GGCCCAUUACUUGUUGACUTT against Fanci, the z-score was 0.378 (inactive). The value for GCGAAGCGUGCUGCUAAGATT against Ccdc59 was 0.519 (inactive); that for GGAACAGAGCCUUUCUCAGTT against Rnf183 was -0.153 (inactive). GCUCUCAGAUGACAUCACUTT against Supt5: the z-score is -2.43 (active).

Consider GGCUAUGUAGAUCUUGUCATT against Cyb5r1, for which the z-score was -1.09 (inactive). For GGUUGUGUUUACCAUGAAGTT against Rps6ka6, the z-score was 0.684 (inactive).

With GCUUGUUCAGGAAAUGAAATT against Tmcc3, the z-score is -1.15 (inactive). In the case of GCUACUAAGCACCUAGAGATT against Fxr2, the z-score is -0.932 (inactive). In the case of CCCAGGGUGUCAAUCUAAATT against Cby1, the z-score is -0.381 (inactive). As to GGGAUACUCCAAGUUCCAUTT against Muc4, the z-score was 2.85 (active).

Turning to CGAAGAUUACCUUUCAAGATT against St6galnac3, the z-score was 0.371 (inactive). GGCAUAUCCUCCUUAUCCATT against Dazl: the z-score is -2.2 (active). For the sequence GCUGAGACAUGUGGAGUAUTT against 4931429L15Rik, the z-score is 0.426 (inactive). With CGAAGGUCUGUUCGAGAACTT against Morn4, the z-score is 0.668 (inactive).

Consider GCUACGGACCAUGUUCAAGTT against Nxpe4, for which the z-score was 2.93 (active). Consider GCCCAUUGUAAUAAAAGCCTT against Dnali1, for which the z-score is -0.582 (inactive).

With GCCUGUAAGGAGAAUCAGCTT against Car4, the z-score was 0.684 (inactive).

As to GAAAUCAGAAGAAAUGAAGTT against Phgr1, the z-score was -0.451 (inactive).

Turning to GGCAUCCUGAGAGAACUCATT against Insyn1, the z-score is -2.27 (active).

As to UUUGCAUGUACAGAAUGCUTT against Olfr312, the z-score is 1.54 (inactive).

Consider GGAGAAGAAGAUUUUUGGCTT against Gpr108, for which the z-score is -0.684 (inactive).

As for GGGUAACAUGAAAGUGAUCTT against Mybbp1a, the z-score is -0.972 (inactive).

For GGUAGAGAACCAUUUGCUGTT against Dtnbp1, the z-score is -0.376 (inactive). The value for GCUCUGUGGACUUCUUGGATT against Znrf4 was -0.687 (inactive). As to GGACUUGAUCCCAAAGCUGTT against Mrpl17, the z-score is -1.21 (inactive).

Consider GCCUUUCAUACAUUCAACATT against Olfr313, for which the z-score is -1.49 (inactive).

With GCAGACAAAGAUCCUAUGCTT against Atp2b3, the z-score was -2.27 (active). Regarding GGUACUGCUAUGAGAAACUTT against Adam22, the z-score is 0.224 (inactive).

As to GCUAGAUCUUUCAUCCAACTT against Lrtm1, the z-score was 1.2 (inactive).

Take GCCCUUUUACGGCAACAGATT against C2cd5: the z-score is -1.48 (inactive). Regarding GGGAUAUUCAAAAUACUAGTT against Hells, the z-score is 0.653 (inactive).

Consider GGACAUGUCCGAAUACUACTT against Pdss1, for which the z-score is 2.34 (active). As for CCAUUAGCAAUGUGCUUCUTT against Unc13a, the figure is 0.268 (inactive); as for GCGAAUUACUAUGUACCUATT against Sqor, 1.75 (inactive); as for GGUUGGAGAUCUCAUCUAUTT against Exosc3, 0.699 (inactive).

In the case of GCCCAACCUGUCCAUACUUTT against Guca2b, the z-score was -0.193 (inactive). Consider CCUUACCACAUCCUUGUCGTT against Fcf1, for which the z-score is -1.33 (inactive). For the sequence GGAAUGUUUGGUGCUAUGATT against Flvcr2, the z-score was 3.4 (active).

With “GGGUCUUUAAACUGAAAGATT against Sh3pxd2a”, the z-score is 0.0777 (inactive). Regarding GGAGGGCAUCCUCUUCAAATT against Drc3, the z-score is 0.312 (inactive). Take CGAACACUAAGCUUUGAUATT against Rab11fip2: the z-score was -0.493 (inactive). For GGACCUCAGUCACUUCCAATT against Etv4, the z-score was 2.93 (active). For the sequence “CGACCUGACUUUUCUUAGGTT against Dynlrb2”, the z-score was 0.855 (inactive). The value for GGAUUCUGAAGUGUAAAGATT against Icos was -0.764 (inactive); that for CGGUAUCUUGGUCAACCUGTT against Naaa was 0.955 (inactive). With GCCCUUUUCAUUCUCCAGATT against Zdhhc25, the z-score was 4.39 (active). On to GCCUUUUAGCUGUUCAGGATT against Nlrc5, for which the z-score was 1.83 (inactive). Regarding GCCUGUGGCUUAAACUUCATT against Vat1l, the z-score was 0.11 (inactive). In the case of GCUUCCUAACCAGGUUUGATT against 4430402I18Rik, the z-score was 2.1 (active). As for GGCAGUUUUUGGACUGUCCTT against Olfr556, the z-score is -0.21 (inactive). As for GCCUCACUUUGACUGUCGCTT against Tpgs2, the figure is -0.289 (inactive).

With GGGUUGGAACAAGGUAAUUTT against Usp16, the z-score is -0.546 (inactive). With GCCAUAUAUCUGCUAUCAUTT against Clvs2, the z-score was 2.34 (active). Take GGAAGACAAUCGCUGCGUGTT against Tet3: the z-score is 0.927 (inactive). Consider GCCUGAAAGGCCUCACAAATT against Eloa, for which the z-score is -0.72 (inactive).

In the case of GGUCAUCAGAAGAAUCAAGTT against Arr3, the z-score is 2.13 (active). For GGAAGAGCAUGAGUCGUUUTT against Scarb2, the z-score was -0.122 (inactive). On to GGAGUGCAGUACAAAGGACTT against Ahsa1, for which the z-score was 0.872 (inactive). For GGAGUUAAUCAGUCAAAUGTT against Dclk2, the z-score was 0.754 (inactive).

For GCUACCCAUGAGCUUUCGATT against S100a3, the z-score was 0.495 (inactive). Take GAUCCGUUGGGAAAAGAACTT against Ssbp4: the z-score was -0.881 (inactive). For CGGGAAGUAGUGCAACACCTT against Taldo1, the z-score is -0.902 (inactive).

Regarding GCAACAAUAAAUCGUACAGTT against Nupr1, the z-score is 0.246 (inactive).

Turning to GGUACACAACCAUCCUUGATT against Olfr600, the z-score is -2.33 (active).
